Rows were chosen to be rich in hits. Some 4.5% of all compounds tested hit in one or more screens of this group.
FBA Mtb inh = inhibits M. tuberculosis FBA enzyme | P9WQA3 | purified M. tuberculosis FBA, fluorescence read-out | inhibition, % at 1 µM | 360,000 tested, 2.3% active | AID 588726; in the data active = inhibition above about 27%;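 also: 0% = vehicle and 100% = reference inhibitor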
Target sequence (P9WQA3 whole entry, looked up): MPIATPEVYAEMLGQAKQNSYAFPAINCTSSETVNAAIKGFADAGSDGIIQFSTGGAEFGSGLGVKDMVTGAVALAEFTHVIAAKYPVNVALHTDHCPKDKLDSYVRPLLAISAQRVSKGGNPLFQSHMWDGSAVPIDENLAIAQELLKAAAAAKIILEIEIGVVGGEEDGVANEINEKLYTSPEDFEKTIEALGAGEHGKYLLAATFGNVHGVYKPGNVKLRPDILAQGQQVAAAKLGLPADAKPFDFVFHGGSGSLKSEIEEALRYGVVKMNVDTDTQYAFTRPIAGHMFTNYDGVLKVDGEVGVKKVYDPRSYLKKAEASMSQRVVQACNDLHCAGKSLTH
GDH-TPI counter = GDH-TPI coupled enzyme inhibition counter-screen; inhibition, % at 4.8 µM; GDH-TPI coupled enzyme counterscreen, NADH absorbance; 360,000 tested, 1.2% active; in the data active = inhibition above about 30%;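 also: 0% = DMSO wells and 100% = wells lacking the enzyme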
PrPC surface inh = reduces human prion protein on the cell surface; P04156; cell surface PrPC, TR-FRET read-out; inhibition, % at 13.8 µM; 370,000 tested, 0.43% active; AID 720596; in the data active = inhibition above about 24%; also: 0% = median of the test wells and 100% = reference compound wells
PfHsp40 rescue = compounds rescuing yeast from Plasmodium falciparum HSP40 toxicity; 340,000 tested, 0.68% active; S. cerevisiae expressing PfHsp40, growth rescue, ATP luminescence; growth rescue, % at 12.5 µM; in the data active = growth rescue above about 28%, passing the limit was not always enough;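 also: yeast W303a lacking pdr1 and pdr3 grown in galactose medium; growth measured after three days at 30 °C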
BJeLR viability = kills HRASV12-expressing BJeLR cells; BJeLR (HRASV12) viability, CellTiter-Glo ATP luminescence, 48 h; inhibition, % (test concentration not listed); 300,000 tested, 0.17% active; in the data active = inhibition above about 50%
PrP UTR inh = suppresses PrP 5' UTR mRNA reporter expression | cell-based PrP 5' UTR mRNA reporter, plate reader | inhibition, % (no concentration beside the values) | 340,000 tested, 0.35% active | AID 488862; in the data active = inhibition above about 52%; also: 0 = median of the neutral control wells
Starred values were filed as active, the others as inactive.

For COCCCNC(=O)C[C@H]1C[C@@]2(C(=O)OC)C(=C[C@H](C(C)C)O[C@@H]2C2CC2)N(Cc2ccc(Cl)cc2Cl)C1=O the results were PrPC surface inh -4.8.
Cn1c(/C(C#N)=C/Nc2ccccn2)nc2ccccc21 was read as FBA Mtb inh 4.3, GDH-TPI counter 31.2*, PrPC surface inh 1.6, PfHsp40 rescue -0.1, BJeLR viability 6.2 and PrP UTR inh -9.8.
For CC1(C)CC(=O)C(C2C3=C(CC(C)(C)CC3=O)Oc3c(Br)cc(Br)cc32)=C(O)C1 (stereo unspecified) the results were FBA Mtb inh -2.6, GDH-TPI counter 1.4, PrPC surface inh -0.5, PfHsp40 rescue 54.9*, BJeLR viability 2.2 and PrP UTR inh -13.2.
CCCCCCCC(=O)N[C@H]1CC[C@@]23CCCN2C(=O)CCC[C@H]3[C@H]1CCC was read as PrPC surface inh -0.9.
For CCOC(=O)c1c(NC(=O)c2ccc(N3C(=O)[C@@H]4[C@H](C3=O)[C@H]3C=C[C@@H]4C3)cc2)sc2c1CC(C)CC2 (stereo partly specified) the results were FBA Mtb inh 137.5*, GDH-TPI counter 1.2, PrPC surface inh -1.0, PfHsp40 rescue 0.0, BJeLR viability 5.7 and PrP UTR inh -27.8.
For COc1ccc2c(CC(=O)NCc3ccc4c(c3)OCO4)coc2c1 the results were FBA Mtb inh 0.7, GDH-TPI counter 11.5, PrPC surface inh 3.2, PfHsp40 rescue 0.1, BJeLR viability -9.7 and PrP UTR inh -9.2.
For COC(=O)c1ccc(/C=C/c2ccc3cccc(OC(C)=O)c3n2)cc1 the results were FBA Mtb inh -4.5, GDH-TPI counter 16.4, PrPC surface inh -20.5, PfHsp40 rescue 140.2*, BJeLR viability 10.5 and PrP UTR inh -153.1.
`COC(=O)c1ccc(C(=O)OC)c(NC(=O)Oc2ccccc2)c1` gave FBA Mtb inh 154.5*, GDH-TPI counter 5.2, PrPC surface inh -4.2, PfHsp40 rescue 0.0, BJeLR viability 4.2 and PrP UTR inh -63.5.
Cc1cccc(Nc2nc(C)cc(C)c2C#N)c1 was read as FBA Mtb inh 0.5, GDH-TPI counter 8.6, PrPC surface inh 1.9, PfHsp40 rescue -0.2, BJeLR viability -7.8 and PrP UTR inh -34.5.
Screening COc1cc(C2(c3ccc(O)c(OC)c3)C(=O)N(C)c3ccc(Br)cc32)ccc1O returned FBA Mtb inh 1.1, GDH-TPI counter 4.8, PrPC surface inh 2.4, PfHsp40 rescue 1.9, BJeLR viability -5.6 and PrP UTR inh -19.7.
For CCOC(=O)c1[nH]c2ccc(F)cc2c1NC(=O)c1cc(OC)c(OC)c(OC)c1 the results were FBA Mtb inh 5.4, GDH-TPI counter -1.7, PrPC surface inh 10.6, PfHsp40 rescue 3.7, BJeLR viability -6.1 and PrP UTR inh -7.3.
Screening CCc1ccc2oc(-c3ccc(OC)cc3)cc(=Nc3cccc(C(=O)O)c3)c2c1 returned FBA Mtb inh active, GDH-TPI counter 22.0, PrPC surface inh 3.5, PfHsp40 rescue -1.1, BJeLR viability -0.8 and PrP UTR inh -76.4.
For COc1ccc(-c2cc(=Nc3ccc(C(=O)O)cc3)c3cc(C)ccc3o2)cc1 the results were FBA Mtb inh active, GDH-TPI counter 9.5, PrPC surface inh 5.2, PfHsp40 rescue -0.5, BJeLR viability 5.3 and PrP UTR inh -74.2.
CCN1C(=O)/C(=C/N(C)C)c2ccccc21 was read as FBA Mtb inh -0.8, GDH-TPI counter 37.3*, PrPC surface inh 4.3, PfHsp40 rescue 0.4, BJeLR viability -5.3 and PrP UTR inh 2.3.
Screening O=C(N/N=C/c1ccc2c(c1)OCO2)c1cc(-c2ccccc2)nc2ccccc12 returned FBA Mtb inh 1.3, GDH-TPI counter 15.6, PrPC surface inh 3.8, PfHsp40 rescue 2.3, BJeLR viability -8.9 and PrP UTR inh 1.8.
For Cc1cc(=O)oc2c(CN3CCCC3)c(O)c(Cl)cc12 the results were FBA Mtb inh active, GDH-TPI counter 5.6, PrPC surface inh -4.7, PfHsp40 rescue 0.0, BJeLR viability 14.0 and PrP UTR inh -19.8.
Screening CC1CCN(c2nc(-c3ccncc3)nc3ccccc23)CC1 returned FBA Mtb inh 9.4, GDH-TPI counter 27.5, PrPC surface inh -4.0, PfHsp40 rescue 281.9*, BJeLR viability 0.0 and PrP UTR inh 10.2.
`CCOc1cc(/C=N/NC(=O)c2ccc3c(c2)OCCO3)cc(Br)c1O` gave FBA Mtb inh 4.7, GDH-TPI counter 40.6*, PrPC surface inh -4.8, PfHsp40 rescue 2.0, BJeLR viability -2.7 and PrP UTR inh -19.0.
O=C(Nc1nc2ccccc2s1)c1cc2c(s1)-c1ccccc1OC2 was read as FBA Mtb inh 5.7, GDH-TPI counter 2.0, PrPC surface inh 0.6, PfHsp40 rescue 2.6, BJeLR viability -5.7 and PrP UTR inh -59.6.
Screening O=C(CN1C(=O)S/C(=C\c2ccccc2)C1=O)NNC(=O)c1ccccc1O returned FBA Mtb inh 0.6, GDH-TPI counter 31.1*, PrPC surface inh -5.1, PfHsp40 rescue 0.5, BJeLR viability -3.6 and PrP UTR inh -11.4.
For CCCCCCCCCCSc1n[nH]c(N)n1 the results were FBA Mtb inh -0.4, GDH-TPI counter 3.4, PrPC surface inh 7.6, PfHsp40 rescue 303.0*, BJeLR viability -4.2 and PrP UTR inh -22.6.
For COc1cc(/C=C/C(=O)Nc2ccc3nc4n(c(=O)c3c2)CCCC4)cc(OC)c1OC the results were FBA Mtb inh -3.0, GDH-TPI counter 38.2*, PrPC surface inh -15.6, PfHsp40 rescue -1.3, BJeLR viability 7.6 and PrP UTR inh -11.5.
Screening Cc1ccc(-c2cc(-c3ccccc3Cl)[nH]n2)c(O)c1 returned FBA Mtb inh -5.0, GDH-TPI counter 0.8, PrPC surface inh 5.2, PfHsp40 rescue 136.5*, BJeLR viability -2.4 and PrP UTR inh -184.8.
Screening CC1CCC2(CC1)CCN(CCCOC(=O)NCc1ccc(Cl)cc1)C2=O (stereo unspecified) returned PrPC surface inh 12.9.
For Nc1nc(Nc2ccccc2)nc(NCc2ccco2)c1[N+](=O)[O-] the results were FBA Mtb inh 1.1, GDH-TPI counter 29.6, PrPC surface inh 4.5, PfHsp40 rescue 1.9, BJeLR viability 1.0 and PrP UTR inh -6.0.
CCc1ccc(S(=O)(=O)Nc2cc(SCC(=O)O)c(O)c3ccccc23)cc1 was read as FBA Mtb inh 1.9, GDH-TPI counter 7.6, PrPC surface inh -14.4, PfHsp40 rescue 0.6, BJeLR viability -1.4 and PrP UTR inh -8.0.
Screening CCOC(=O)c1c2c(n(C)c1COC)C(=O)C(=O)c1ccc(Br)cc1-2 returned BJeLR viability 69.0*.
`O=C(COc1c(F)c(F)c(C(F)(F)F)c(F)c1F)Nc1ccc(N2CCOCC2)c(Cl)c1` gave FBA Mtb inh -1.6, GDH-TPI counter 6.2, PrPC surface inh 6.7, PfHsp40 rescue 29.7*, BJeLR viability 1.9 and PrP UTR inh -3.5.
For O=c1oc2cc(O)ccc2c2c1CCCC2 the results were FBA Mtb inh active, GDH-TPI counter 7.4, PrPC surface inh -5.6, PfHsp40 rescue -0.3, BJeLR viability -4.9 and PrP UTR inh -25.9.
`CCC(=O)c1ccccc1OCCN1CCN(Cc2ccccc2)CC1` gave FBA Mtb inh 4.2, GDH-TPI counter -3.8, PrPC surface inh -4.7, PfHsp40 rescue -0.9, BJeLR viability 35.2 and PrP UTR inh -37.2.
